Reference: PubChem BioAssay AID1159580 (chemical genetic matrix, 2015)
Where “and” joins values, the source holds several entries; their conditions need not be identical. Equal entries are not always repeated. In all, about 5,500 compounds went through this assay and about 2,000 (36%) were called active. Roughly 18% stayed inconclusive and do not appear here. No stated cut-off is given here; in the data, active means normalized growth mostly below about 0.91 (no sharp cut-off); inconclusive means no clear call, values can overlap the other calls; inactive means mostly above about 0.92. The list shows a part of the results.

Assay: chemical genetic growth profiling, strain panel (AID 1159580);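 further: tested at 20 µM; growth read once vehicle control cultures reached saturation at 30 °C; 1 = growth at the plate median or of vehicle wells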
Conditions: S. cerevisiae deletion strains, growth OD

Measured: normalized growth

C[N+]1(CCCCC[N+]2(C)CCCC2)CCCC1
inactive: locus YAL013W, strain DEP1, stronger effect = lower value 1 and 0.986 | locus YAL021C, strain ccr4, stronger effect = lower value 0.99 | locus YAL026C, strain drs2, stronger effect = lower value 0.995 | locus YAL030W, strain snc1, stronger effect = lower value 1 | locus YAL040C, strain CLN3, stronger effect = lower value 0.976 | locus YBL061C, strain skt5, stronger effect = lower value 0.998 | locus YBR009C, strain hhf1, stronger effect = lower value 1 | locus YBR021W, strain FUR4, stronger effect = lower value 1.01 | locus YBR023C, strain chs3, stronger effect = lower value 0.989 | locus YBR171W, strain sec66, stronger effect = lower value 1 | locus YBR229C, strain ROT2, stronger effect = lower value 1.01 | locus YBR231C, strain swc5, stronger effect = lower value 0.986 | locus YBR279W, strain paf1, stronger effect = lower value 0.993 | locus YCL011C, strain gbp2, stronger effect = lower value 0.993 | locus YCL016C, strain dcc1, stronger effect = lower value 0.993 | locus YCL029C, strain bik1, stronger effect = lower value 1.04 | locus YCL061C, strain MRC1 (second series), stronger effect = lower value 0.994 | locus YCL061C, strain MRC1, stronger effect = lower value 0.995 | locus YCL069W, strain vba3, stronger effect = lower value 1 | locus YCR088W, strain abp1, stronger effect = lower value 0.999 | locus YDL005C, strain med2, stronger effect = lower value 0.983 | locus YDL035C, strain GPR1, stronger effect = lower value 1.01 | locus YDL040C, strain nat1, stronger effect = lower value 0.989 | locus YDL074C, strain BRE1, stronger effect = lower value 1.02 | locus YDL101C, strain DUN1, stronger effect = lower value 1.01 | locus YDL134C, strain PPH21, stronger effect = lower value 1.01 | locus YDL185W, strain tfp1, stronger effect = lower value 1.01 | locus YDL192W, strain arf1, stronger effect = lower value 1.02 | locus YDR001C, strain nth1, stronger effect = lower value 1 | locus YDR069C, strain doa4, stronger effect = lower value 0.995 | locus YDR101C, strain arx1, stronger effect = lower value 1.01 | locus YDR137W, strain rgp1, stronger effect = lower value 1.04 | locus YDR150W, strain NUM1, stronger effect = lower value 1 | locus YDR159W, strain sac3, stronger effect = lower value 0.991 | locus YDR162C, strain NBP2, stronger effect = lower value 1.01 | locus YDR195W, strain ref2 0.922 | locus YDR297W, strain sur2, stronger effect = lower value 1.01 | locus YDR318W, strain mcm21, stronger effect = lower value 1.02 | locus YDR334W, strain swr1, stronger effect = lower value 0.991 | locus YDR335W, strain msn5, stronger effect = lower value 0.991 | locus YDR363W, strain ESC2, stronger effect = lower value 0.985 | locus YDR388W, stronger effect = lower value 1.01 | locus YDR392W, strain spt3, stronger effect = lower value 1.01 | locus YDR502C, strain sam2, stronger effect = lower value 1.01 | locus YEL003W, strain gim4, stronger effect = lower value 0.997 | locus YEL037C, strain rad23, stronger effect = lower value 0.994 | locus YEL061C, strain CIN8 (second series), stronger effect = lower value 0.991 | locus YEL061C, strain CIN8, stronger effect = lower value 1 | locus YER002W, strain NOP16, stronger effect = lower value 1.01 | locus YER015W, strain faa2, stronger effect = lower value 0.993 | locus YER016W, strain bim1, stronger effect = lower value 0.995 | locus YER110C, stronger effect = lower value 1.02 | locus YER111C, strain swi4, stronger effect = lower value 0.983 | locus YER155C, strain BEM2 (second series), stronger effect = lower value 0.996 | locus YER155C, strain BEM2, stronger effect = lower value 0.997 | locus YER167W, strain BCK2, stronger effect = lower value 1 | locus YFR010W, strain ubp6, stronger effect = lower value 0.998 | locus YGL078C, strain dbp3, stronger effect = lower value 1.01 | locus YGL086W, strain mad1, stronger effect = lower value 0.996 | locus YGL167C, strain pmr1, stronger effect = lower value 1 | locus YGL173C, strain kem1, stronger effect = lower value 1 | locus YGL227W, strain vid30, stronger effect = lower value 0.984 | locus YGL240W, strain doc1, stronger effect = lower value 0.988 | locus YGL248W, strain PDE1, stronger effect = lower value 1.02 | locus YGL253W, strain hxk2, stronger effect = lower value 0.987 | locus YGR078C, strain PAC10, stronger effect = lower value 1.02 | locus YGR135W, strain pre9, stronger effect = lower value 1.01 | locus YGR229C, strain SMI1, stronger effect = lower value 1.01 | locus YGR252W, strain gcn5, stronger effect = lower value 1 | locus YHR013C, strain ard1, stronger effect = lower value 0.962 | locus YHR027C, strain rpn1, stronger effect = lower value 0.998 | locus YHR030C, strain SLT2, stronger effect = lower value 1.01 | locus YHR079C, strain IRE1 (second series), stronger effect = lower value 1.02 | locus YHR094C, strain hxt1, stronger effect = lower value 1.01 | locus YHR129C, strain ARP1, stronger effect = lower value 1.01 | locus YHR142W, strain chs7, stronger effect = lower value 0.997 | locus YHR200W, strain rpn10, stronger effect = lower value 1 | locus YIL066C, strain RNR3, stronger effect = lower value 1.01 | locus YIL073C, strain SPO22, stronger effect = lower value 1.05 | locus YIL125W, strain kgd1, stronger effect = lower value 1.02 | locus YIR030C, strain dcg1, stronger effect = lower value 1.01 | locus YJL092W, strain hpr5, stronger effect = lower value 0.997 | locus YJL095W, strain BCK1 (second series), stronger effect = lower value 0.993 | locus YJL095W, strain BCK1, stronger effect = lower value 1.03 | locus YJL115W, strain asf1, stronger effect = lower value 0.988 | locus YJL129C, strain trk1, stronger effect = lower value 0.992 | locus YJL134W, strain LCB3, stronger effect = lower value 1 | locus YJL154C, strain vps35, stronger effect = lower value 0.995 | locus YJL164C, strain tpk1, stronger effect = lower value 0.995 | locus YJL166W, strain qcr8, stronger effect = lower value 0.999 | locus YJL168C, strain set2, stronger effect = lower value 1.01 | locus YJL187C, strain SWE1 (second series), stronger effect = lower value 1.02 | locus YJL187C, strain SWE1, stronger effect = lower value 1
